According to PubChem BioAssay AID1779 (Sanford-Burnham Center for Chemical Genomics, 2009):
The campaign covered roughly 290,000 compounds. About 160 (0.055%) were called active. Many of the other results were omitted from the sample, so actives are more common in it than they were. A number with no mark means an inactive call. Rule as the data show it: active = inhibition above about 50%; inactive = the rest.

Target: Tyrosine-protein phosphatase non-receptor type 22 (Homo sapiens) (UniProt Q9Y2R2)
Sequence (Q9Y2R2 whole entry, looked up): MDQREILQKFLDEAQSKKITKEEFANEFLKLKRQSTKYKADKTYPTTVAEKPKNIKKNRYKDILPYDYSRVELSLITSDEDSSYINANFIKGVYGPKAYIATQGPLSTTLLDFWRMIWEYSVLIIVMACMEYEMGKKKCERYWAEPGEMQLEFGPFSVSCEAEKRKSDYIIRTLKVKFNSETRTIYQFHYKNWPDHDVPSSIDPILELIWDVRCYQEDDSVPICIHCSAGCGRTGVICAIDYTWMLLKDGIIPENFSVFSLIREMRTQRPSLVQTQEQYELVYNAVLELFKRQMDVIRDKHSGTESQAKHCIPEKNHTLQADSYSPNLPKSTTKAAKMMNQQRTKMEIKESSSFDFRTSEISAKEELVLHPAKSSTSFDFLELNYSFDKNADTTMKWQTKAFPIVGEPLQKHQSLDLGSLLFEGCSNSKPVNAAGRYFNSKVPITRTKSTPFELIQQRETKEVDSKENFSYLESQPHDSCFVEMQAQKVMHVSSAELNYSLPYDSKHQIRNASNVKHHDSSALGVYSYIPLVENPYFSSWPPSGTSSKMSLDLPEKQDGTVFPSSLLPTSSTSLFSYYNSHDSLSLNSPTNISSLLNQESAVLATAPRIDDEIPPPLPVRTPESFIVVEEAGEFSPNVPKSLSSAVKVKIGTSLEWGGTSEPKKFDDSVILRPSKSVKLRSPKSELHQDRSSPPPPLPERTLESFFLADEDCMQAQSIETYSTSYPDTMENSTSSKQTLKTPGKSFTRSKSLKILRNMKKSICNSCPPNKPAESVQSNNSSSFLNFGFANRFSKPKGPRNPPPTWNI
Experiment: PTPN22 lymphoid phosphatase activity blockers – biochemical, fluorescence intensity, uHTS (AID 1779);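 also: plate controls were vehicle with enzyme for no effect and no enzyme for full effect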
Details: recombinant LYP phosphatase, at 11.5 µM, stronger effect = higher value

Row | Compound | inhibition
1 | COC(=O)N/N=C(\C)c1ccccc1OC(F)F | -1.7%
2 | COc1cc(/C=C(\C#N)C(=O)Nc2cccc(C(=O)O)c2)ccc1OCc1ccc(C)cc1 | -1.7%
3 | Cc1cccc(C)c1Nc1nnc(SC/C(O)=C(\C#N)c2nc3ccccc3[nH]2)s1 | 4.2%
4 | CCOC1(C)OCC(=O)[C@]2(CCC3C4CCC5=CC(=O)C=CC5(C)C4C(=O)CC32C)O1 (stereo partly specified) | 55.8% (active)
5 | Cc1ccnc(NCc2c(O)ccc3ccccc23)c1 | -11.3%
6 | CCCC[N+](C)(C)CCC(=O)NC(C)(C)CS(=O)(=O)[O-] | -4.3%
7 | COc1ccc(Cl)cc1-c1nc(N)nc(NC2CCCCC2)n1 | 58.1% (active)
8 | CCOC(=O)c1c(-c2ccc(C)cc2)csc1NC(=O)c1cccc(N2C(=O)CCC2=O)c1 | 1%
9 | CC1(NC(=O)CC[N+](C)(C)CCO)CS(=O)(=O)CC1S(=O)(=O)[O-] (stereo unspecified) | 0.6%
10 | COc1cccc(C(=O)Nc2cccc(-c3ccc4nncn4n3)c2)c1OC | -0.4%
11 | CCC(C)NCCOCCOc1ccc(Cl)c2ccccc12 (stereo unspecified) | 1.1%
12 | CC(=O)NCCc1cc2ccc(C)c(C)c2[nH]c1=O | 0.4%
13 | O=C(O)C1CCC(N2C(=O)c3c(Cl)c(Cl)c(Cl)c(Cl)c3C2=O)CC1 (stereo unspecified) | 94.2% (active)
14 | Cc1cccc(NC(=O)c2cc(-c3ccc(C)s3)nc3ccccc23)n1 | 6.1%
15 | CSc1ccccc1NC(=O)CSc1nnc(Cc2ccccc2)o1 | -12.7%
16 | CC(c1ccccc1)n1c(N2CCN(C)CC2)nc2c1c(=O)[nH]c(=O)n2C (stereo unspecified) | -0.2%
17 | Cc1ccc(S(=O)(=O)NC(=O)Nc2nnc(C3CC3)s2)cc1 | -9.1%
18 | CC(=O)Nc1ccc(S(=O)(=O)NNC(=O)COc2ccc(C(C)(C)C)cc2)cc1 | -2.6%
19 | O=C(Nc1c(F)cccc1F)c1ccc2c(c1)CCN2S(=O)(=O)c1ccccc1 | -8.4%
20 | Cc1cc(C)nc(NC(=O)c2cc(-c3ccc(C)s3)nc3ccccc23)c1 | 79.7% (active)
21 | CCOC(=O)C1CCN(C(=O)Nc2ccc3nc(-c4ccco4)c(-c4ccco4)nc3c2)CC1 | 53.4% (active)

Row | Compound | inhibition
22 | CCN(CCO)Cc1csc2ccc(C(C)(C)C)cc12 | 52.5% (active)
23 | CCCOC(=O)c1c(-c2ccc(C)cc2C)csc1NC(=O)C1C2CCC(O2)C1C(=O)O (stereo unspecified) | 66.6% (active)
24 | CC[C@H](C)[C@H](NC(N)=O)C(=O)OCC(=O)NCc1ccc(Cl)cc1 | -4.9%
25 | COc1c(C)cc(C(=O)C2CCCN(C(=O)c3csc(C)n3)C2)cc1C (stereo unspecified) | -11.3%
26 | CCN(CCCNC(=O)COc1cc(=O)n(CC)c2ccccc12)Cc1ccccc1 | 6.1%
27 | CCS(=O)(=O)N1CCN(S(=O)(=O)c2ccc3ccccc3c2)CC1 | -9.2%
28 | O=C(Nc1ccccc1C(=O)NCCc1ccccc1)c1ccco1 | -1.8%
29 | O=C(CCCCn1c(=O)c2ccccc2n(Cc2ccccc2)c1=O)NC1CCN(Cc2ccccc2)CC1 | -1.4%
30 | CCC1=C(OC(=O)N(CC)CC)N2C(=O)OC(=NCC3CC3)[C@]2(C)[C@H]2C1=CC[C@H]1C(=O)NC(=O)[C@H]12 | -0.8%
31 | COc1ccc(C(=O)N2CCN(C(=O)c3ccncc3)CC2)cc1 | -9.1%
32 | COC(=O)C(C(=O)NCC1CCCO1)C1CCCCCC1 (stereo unspecified) | 86.6% (active)
33 | O=C(NCCCN1CCCC1=O)c1cccs1 | 2.8%
34 | COc1ccc(C2CC23N=C(c2ccccc2)OC3=O)cc1 (stereo unspecified) | -2.9%
35 | CSC1=NCCN1CCOc1ccccc1 | -8.5%
36 | Clc1ccc2nc(-c3ccc(Br)s3)cn2c1 | -4.3%
37 | COC(=O)CNC(=O)c1ccc(C)s1 | -7.8%
38 | CCOC(=O)C1=C(CP(=O)(c2ccccc2)c2ccccc2)NC(=O)NC1c1ccc(OC)cc1 (stereo unspecified) | 4%
39 | COC(=O)c1ccc(CSc2nc(-c3ccccc3)cs2)o1 | -2.6%
40 | O=C(Nc1ccccc1C(=O)NCc1ccccc1)c1ccccc1Br | -1.2%
41 | Cc1csc2ncc(C(=O)N3CCCc4ccccc43)c(=O)n12 | -4%
42 | Cc1cc(N2C(=O)C(O)=C(C(=O)c3cc4ccccc4o3)C2c2ccc(Br)cc2)no1 (stereo unspecified) | 2.4%

Row | Compound | inhibition
43 | Cc1ccc(-c2csc(=S)[nH]2)cc1 | -4%
44 | CCCCc1nc(S(=O)(=O)c2ccc(Cl)cc2)c(N2CCOCC2)o1 | -7.7%
45 | CC(=O)NS(=O)(=O)c1ccc(NC(=O)C2C3C=CC(C3)C2C(=O)O)cc1 (stereo unspecified) | 59.6% (active)
46 | CCN(CC)CCNC(=O)Cc1nn(CC)c(=O)c2ccccc12 | -9.1%
47 | COc1ccc(C2C(C(=O)N3CCCC3)c3cc(OC)c(OC)cc3C(=O)N2C)cc1OC (stereo unspecified) | -1.1%
48 | CCN(CC)C(=O)c1sc(NC(=O)Cc2ccccc2)c(C#N)c1C | -7.8%
49 | CCOC(=O)C1CCN(S(=O)(=O)c2cc(Cl)c(C)cc2OC)CC1 | 0%
50 | O=C(O)CCN1C(=O)/C(=C/c2ccc(-c3nc4ccccc4s3)o2)SC1=S | 14.6%
51 | N#CC(C(=O)NC1CCCCC1)=C1CCCCCC1 | 2.1%
52 | CCOC(=O)c1c(NC(=O)COc2ncnc3ccccc23)sc(C)c1C | 3.4%
53 | CCOc1ccc(Nc2nc(N)c([N+](=O)[O-])c(N3CCN(CC)CC3)n2)cc1 | -3.7%
54 | COc1ccc(CNC(=O)c2cc(-c3ccccc3O)n[nH]2)cc1 | 53.5% (active)
55 | CSCCC(NC(=O)c1ccccc1)C(=O)N(C)CC(=O)Nc1ccc(N2CCOCC2)cc1 (stereo unspecified) | -6.8%
56 | CN(C(=O)COc1cc(C(F)(F)F)nn1C)c1ccccc1 | -13.5%
57 | CCCNC(=O)c1cccc(Cn2nc(C)c(Br)c2C)c1 | -5.3%
58 | O=C(CCN1C(=O)C2CC=C(Cl)CC2C1=O)NCc1ccco1 (stereo unspecified) | 55.2% (active)
59 | O=C(O)CCCNc1cc(N2CCC3(CC2)OCCO3)c2noc3c2c1C(=O)c1ccccc1-3 | 75.6% (active)
60 | CC(=O)c1ccc(-n2c(CCC(=O)O)ccc2-c2ccc(C)cc2)cc1 | -5.2%
61 | CCC(C)n1c(C)nc2c(c1=O)c1nc3ccccc3nc1n2CCC1=CCCCC1 (stereo unspecified) | 7.5%
